Results taken from PubChem BioAssay AID1159580 (chemical genetic matrix, 2015).
Screen size: about 5,500 compounds; about 2,000 (36%) were called active. Another 18% or so got no clear call; they are omitted. The list shows a part of the results. Values without a mark were called inactive. No stated cut-off is given here; in the data, active means normalized growth mostly below about 0.91 (no sharp cut-off); inconclusive means no clear call, values can overlap the other calls; inactive means mostly above about 0.92.

Assay: chemical genetic growth profiling, strain panel (AID 1159580);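 further: tested at 20 µM; growth read once vehicle control cultures reached saturation at 30 °C; 1 = growth at the plate median or of vehicle wells; lower values mean less growth of the strain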
Settings: growth OD

CN[C@@H]1C(O)[C@@H](O[C@@H]2[C@@H](O)[C@H](O[C@H]3OC(CN)=CC[C@H]3N)[C@@H](N)C[C@H]2N)OC[C@]1(C)O (some centres undefined)
normalized growth (S. cerevisiae deletion strains, locus YJR075W, strain HOC1, hits give low values): 1.02 | normalized growth (S. cerevisiae deletion strains, locus YKL009W, strain mrt4, hits give low values): 1.01 | normalized growth (S. cerevisiae deletion strains, locus YKL068W, hits give low values): 0.996 | normalized growth (S. cerevisiae deletion strains, locus YKL085W, strain MDH1 (second series), hits give low values): 1 | normalized growth (S. cerevisiae deletion strains, locus YKL085W, strain MDH1, hits give low values): 1 | normalized growth (S. cerevisiae deletion strains, locus YKL160W, strain elf1, hits give low values): 1.02 | normalized growth (S. cerevisiae deletion strains, locus YKL190W, strain CNB1, hits give low values): 1.02 | normalized growth (S. cerevisiae deletion strains, locus YKR001C, strain vps1, hits give low values): 0.993 | normalized growth (S. cerevisiae deletion strains, locus YKR026C, strain gcn3, hits give low values): 1 | normalized growth (S. cerevisiae deletion strains, locus YKR091W, strain srl3, hits give low values): 1.01 | normalized growth (S. cerevisiae deletion strains, locus YLL001W, strain dnm1, hits give low values): 1.03 | normalized growth (S. cerevisiae deletion strains, locus YLL026W, hits give low values): 1.02 | normalized growth (S. cerevisiae deletion strains, locus YLL041C, strain sdh2, hits give low values): 1.02 | normalized growth (S. cerevisiae deletion strains, locus YLR027C, strain aat2, hits give low values): 1.02 | normalized growth (S. cerevisiae deletion strains, locus YLR039C, strain RIC1, hits give low values): 1.13 | normalized growth (S. cerevisiae deletion strains, locus YLR058C, strain SHM2, hits give low values): 1.02 | normalized growth (S. cerevisiae deletion strains, locus YLR102C, strain apc9, hits give low values): 0.993 | normalized growth (S. cerevisiae deletion strains, locus YLR113W, strain HOG1, hits give low values): 0.949 | normalized growth (S. cerevisiae deletion strains, locus YLR221C, strain rsa3, hits give low values): 0.984 | normalized growth (S. cerevisiae deletion strains, locus YLR258W, strain gsy2, hits give low values): 1.01 | normalized growth (S. cerevisiae deletion strains, locus YLR262C, strain YPT6 (second series), hits give low values): 1.03 | normalized growth (S. cerevisiae deletion strains, locus YLR262C, strain YPT6, hits give low values): 1.09 | normalized growth (S. cerevisiae deletion strains, locus YLR268W, strain sec22, hits give low values): 1.01 | normalized growth (S. cerevisiae deletion strains, locus YLR320W, strain mms22, hits give low values): 0.988 | normalized growth (S. cerevisiae deletion strains, locus YLR330W, strain CHS5, hits give low values): 1.01 | normalized growth (S. cerevisiae deletion strains, locus YLR342W, strain FKS1 (second series), hits give low values): 1.05 | normalized growth (S. cerevisiae deletion strains, locus YLR342W, strain FKS1, hits give low values): 1.02 | normalized growth (S. cerevisiae deletion strains, locus YLR357W, strain rsc2, hits give low values): 1.03 | normalized growth (S. cerevisiae deletion strains, locus YLR370C, strain arc18, hits give low values): 1.02 | normalized growth (S. cerevisiae deletion strains, locus YLR371W, strain rom2, hits give low values): 0.995 | normalized growth (S. cerevisiae deletion strains, locus YLR384C, strain iki3, hits give low values): 1.01 | normalized growth (S. cerevisiae deletion strains, locus YLR418C, strain cdc73, hits give low values): 1.02 | normalized growth (S. cerevisiae deletion strains, locus YML016C, strain PPZ1, hits give low values): 1.02 | normalized growth (S. cerevisiae deletion strains, locus YML120C, strain ndi1, hits give low values): 1.02 | normalized growth (S. cerevisiae deletion strains, locus YML124C, strain tub3, hits give low values): 0.991 | normalized growth (S. cerevisiae deletion strains, locus YMR058W, strain fet3, hits give low values): 1.03 | normalized growth (S. cerevisiae deletion strains, locus YMR078C, strain ctf18, hits give low values): 0.996 | normalized growth (S. cerevisiae deletion strains, locus YMR125W, strain sto1, hits give low values): 1 | normalized growth (S. cerevisiae deletion strains, locus YMR129W, hits give low values): 1.01 | normalized growth (S. cerevisiae deletion strains, locus YMR205C, strain PFK2, hits give low values): 1.02 | normalized growth (S. cerevisiae deletion strains, locus YMR223W, strain ubp8, hits give low values): 1 | normalized growth (S. cerevisiae deletion strains, locus YMR231W, strain pep5, hits give low values): 1 | normalized growth (S. cerevisiae deletion strains, locus YMR263W, strain SAP30, hits give low values): 1.05 | normalized growth (S. cerevisiae deletion strains, locus YMR307W, strain GAS1, hits give low values): 1.01 | normalized growth (S. cerevisiae deletion strains, locus YNL067W, strain RPL9B, hits give low values): 1.04 | normalized growth (S. cerevisiae deletion strains, locus YNL071W, strain lat1, hits give low values): 1.02 | normalized growth (S. cerevisiae deletion strains, locus YNL128W, strain TEP1, hits give low values): 1.04 | normalized growth (S. cerevisiae deletion strains, locus YNL153C, strain GIM3, hits give low values): 1.03 | normalized growth (S. cerevisiae deletion strains, locus YNL183C, strain NPR1, hits give low values): 0.93 | normalized growth (S. cerevisiae deletion strains, locus YNL209W, strain ssb2, hits give low values): 1.01 | normalized growth (S. cerevisiae deletion strains, locus YNL233W, strain BNI4, hits give low values): 1.02 | normalized growth (S. cerevisiae deletion strains, locus YNL248C, strain rpa49, hits give low values): 0.992 | normalized growth (S. cerevisiae deletion strains, locus YNL250W, strain rad50, hits give low values): 1 | normalized growth (S. cerevisiae deletion strains, locus YNL271C, strain bni1, hits give low values): 1 | normalized growth (S. cerevisiae deletion strains, locus YNL298W, strain CLA4, hits give low values): 1 | normalized growth (S. cerevisiae deletion strains, locus YNL307C, strain MCK1, hits give low values): 0.999 | normalized growth (S. cerevisiae deletion strains, locus YNL322C, strain KRE1 (second series), hits give low values): 0.996 | normalized growth (S. cerevisiae deletion strains, locus YNL322C, strain KRE1, hits give low values): 1.02 | normalized growth (S. cerevisiae deletion strains, locus YNR049C, strain mso1, hits give low values): 1.04 | normalized growth (S. cerevisiae deletion strains, locus YNR052C, strain pop2, hits give low values): 0.987 | normalized growth (S. cerevisiae deletion strains, locus YOL006C, strain TOP1, hits give low values): 1.19 | normalized growth (S. cerevisiae deletion strains, locus YOL012C, strain htz1): 2.02 | normalized growth (S. cerevisiae deletion strains, locus YOL147C, strain pex11, hits give low values): 0.986 | normalized growth (S. cerevisiae deletion strains, locus YOR001W, strain rrp6, hits give low values): 1.03 | normalized growth (S. cerevisiae deletion strains, locus YOR061W, strain CKA2, hits give low values): 1.02 | normalized growth (S. cerevisiae deletion strains, locus YOR069W, strain VPS5, hits give low values): 1.11 [resistant] (active) | normalized growth (S. cerevisiae deletion strains, locus YOR070C, strain gyp1, hits give low values): 1 | normalized growth (S. cerevisiae deletion strains, locus YOR080W, strain dia2, hits give low values): 1 | normalized growth (S. cerevisiae deletion strains, locus YOR083W, strain WHI5, hits give low values): 0.992 | normalized growth (S. cerevisiae deletion strains, locus YOR106W, strain vam3, hits give low values): 1.03 | normalized growth (S. cerevisiae deletion strains, locus YOR136W, strain idh2, hits give low values): 0.991 | normalized growth (S. cerevisiae deletion strains, locus YOR144C, strain elg1, hits give low values): 0.991 | normalized growth (S. cerevisiae deletion strains, locus YOR184W, strain ser1, hits give low values): 1.01 | normalized growth (S. cerevisiae deletion strains, locus YOR231W, strain MKK1, hits give low values): 0.952 | normalized growth (S. cerevisiae deletion strains, locus YOR265W, strain rbl2, hits give low values): 1 | normalized growth (S. cerevisiae deletion strains, locus YOR270C, strain vph1, hits give low values): 1.05 | normalized growth (S. cerevisiae deletion strains, locus YOR290C, strain snf2, hits give low values): 0.979 | normalized growth (S. cerevisiae deletion strains, locus YPL051W, strain arl3, hits give low values): 1.01 | normalized growth (S. cerevisiae deletion strains, locus YPL055C, strain LGE1, hits give low values): 1.09 | normalized growth (S. cerevisiae deletion strains, locus YPL078C, strain atp4, hits give low values): 1.03 | normalized growth (S. cerevisiae deletion strains, locus YPL106C, strain sse1, hits give low values): 1.02 | normalized growth (S. cerevisiae deletion strains, locus YPL240C, strain hsp82, hits give low values): 1.01 | normalized growth (S. cerevisiae deletion strains, locus YPL256C, strain CLN2, hits give low values): 0.96 | normalized growth (S. cerevisiae deletion strains, locus YPR119W, strain clb2, hits give low values): 0.984 | normalized growth (S. cerevisiae deletion strains, locus YPR141C, strain kar3, hits give low values): 1 | normalized growth (S. cerevisiae deletion strains, locus YPR163C, strain tif3, hits give low values): 0.966 | normalized growth (S. cerevisiae deletion strains, locus YPR167C, strain met16, hits give low values): 0.999 | normalized growth (S. cerevisiae deletion strains, strain wtn01, hits give low values): 1.01 | normalized growth (S. cerevisiae strains, strain wild type, hits give low values): 1.01
